Measurements published in PubChem BioAssay (NCATS).
Where “and” joins values, the source holds several entries; their conditions need not be identical. Equal entries are not always repeated. Inconclusive results are not listed. Values without a mark were called inactive. Calls of active or inactive are those of the source. Calls come from the whole dose curve; as a rule, active = well fitted cell-killing curve with a large enough effect; inconclusive = small, poorly fitted or top-dose-only effect; inactive = flat fitted curve, though single readings scatter.

Assay: Cellular viability qHTS for adrenocortical cancer (ACC) cell line SW-13 (AID 1963989); note: nearly all actives have a fitted effect of over 65% in size;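 for activity (max response): cells grown in serum-free medium with ITS supplement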
Settings: SW-13 ACC cells viability, CellTiter-Glo, 48 h; activity (max response): stronger effect = lower value
Summary of the method: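 Here, serum-free SW-13 cultures were dosed up to 46 uM. Following 48 h, ATP-dependent luminescence (CellTiter-Glo) reported viable cells, and logistic modeling produced IC50 values.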
% is set by controls: 0 for no effect and ±100 for the full control effect; potency is the fitted concentration of half-maximal effect.

Structure (SMILES)	activity (max response)	Potency
CC(C)c1c(C(=O)Nc2ccccc2)c(-c2ccccc2)c(-c2ccc(F)cc2)n1CC[C@@H](O)C[C@@H](O)CC(=O)O	-20.9% and -15.4%	
Nc1cc(=O)[nH]c(N)n1	-6.62%	
CC(C)c1cc(CNc2nc(Nc3cc(C4CC4)[nH]n3)cc(N3CCN(C)CC3)n2)on1		3.98 µM (active)
COc1cc(-c2ccc(=O)[nH]n2)ccc1OC(F)F	-6.02%	
CN[C@@H]1[C@@H](O)[C@@H](O[C@@H]2[C@H](O)[C@H](O[C@H]3OC(CN)=CC[C@H]3N)[C@@H](N)C[C@H]2N)OCC1(C)O (stereo not given in full)	5.55%	
N=C1CCCN1Cc1[nH]c(=O)[nH]c(=O)c1Cl	-17.6%	
CN(C)CCOc1ccc(/C(=C(/CCCl)c2ccccc2)c2ccccc2)cc1	-6.2%	
CC(=O)OCC[N+](C)(C)C	10.9%	
CC(C)(O)CC[C@@H](O)[C@](C)(O)[C@H]1CC[C@@]2(O)C3=CC(=O)[C@@H]4C[C@@H](O)[C@@H](O)C[C@]4(C)[C@H]3CC[C@]12C	9.11%	
Nc1c2c(nc3c1CCC3)CCCC2	-9.88%	
NCC1CCC(C(=O)O)CC1 (stereo not given)	10.7%	
CCCNC(C)C(=O)Nc1c(C)csc1C(=O)OC (stereo not given)	8.19%	
C[C@@H](Nc1ncnc2[nH]c(-c3ccc(O)cc3)cc12)c1ccccc1		3.98 µM (active)
C=CC(=O)Nc1cc(Nc2nccc(-c3cn(C)c4ccccc34)n2)c(OC)cc1N(C)CCN(C)C		2 µM (active)
C[C@H]1O[C@H](O[C@H]2[C@H](O)[C@@H](O)[C@@H](O[C@H]3[C@H](O)[C@@H](O)C(O)O[C@@H]3CO)O[C@@H]2CO)[C@H](O)[C@@H](O)[C@@H]1N[C@H]1C=C(CO)[C@@H](O)[C@H](O)[C@H]1O (stereo not given in full)	-4.82%	
CCOC(=O)c1cnc2c(cnn2CC)c1NN=C(C)C	7.42%	
CN1CCC[C@@H]1c1cccnc1	-8.92%	
CC(C)(C)C(O)/C=C/c1ccc2c(c1)OCO2 (stereo not given)	-8.69%	
C/C=C/C/C=C/CCC(=O)[C@H]1O[C@H]1C(N)=O		25.1 µM (active)
C[C@@H](Oc1cc(C(=O)Nc2ccc(C(=O)N3CCN(C)CC3)cc2)nnc1N)c1c(Cl)ccc(F)c1Cl		17.8 µM (active)
CC(O)C(=O)O (stereo not given)	6.49%	
CCCCC1(COC(=O)CCC(=O)O)C(=O)N(c2ccccc2)N(c2ccccc2)C1=O	6.69%	
CCCCCCCCCCCCCCCC[N+](C)(C)CC		5.17 µM (active)
C#C[C@]1(O)CC[C@H]2[C@@H]3CCc4cc(O)ccc4[C@H]3CC[C@@]21C		7.94 µM (active)
CN(C)C[C@@H]1CCn2cc(c3ccccc32)C2=C(C(=O)NC2=O)c2cn(c3ccccc23)CCO1		28.2 µM (active)
